Records with an inconclusive call do not appear. Calls of active or inactive are those of the source. Calls follow the shape of the dose curve; as a rule, active = well fitted curve in the direction sought with a large enough effect; inconclusive = small, poorly fitted or top-dose-only effect, or another doubt; inactive = no such curve, though single readings can be large; an effect the other way counts as inactive or inconclusive.
Tests used:
[1] = Confirmatory screen NINDS Rhodamine qHTS for Zika virus inhibitors (AID 1347161); also: nearly all actives have a fitted effect of over 60% in size; also: potency is read from the fitted curve at half-maximal effect;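 as to activity change, negative = inhibition: purified Zika NS2B-NS3 protease with linked NS2B cofactor domain and Rhodamine110 peptide substrate; series mostly up to about 110 µM; plate controls were no-inhibitor control for no effect and no-enzyme control for full effect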
Summary of the method: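 In 10 mM Tris-HCl pH 8.0 containing 0.01% Tween 20, linked NS2B-NS3 protease (25 nM final) is exposed to test compounds for 15 min. Cleavage of 1.5 microM Rhodamine110 substrate is tracked by fluorescence over 15 min.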

[2] = Tertiary RLuc qRT-PCR qHTS assay for Zika virus inhibitors (AID 1347169); also: nearly all actives have a fitted effect of over 55% in size; also: potency is read from the fitted curve at half-maximal effect
Summary of the method: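 Vero, 1,000 cells/well, o/n 37 C; cpd pinned in DMSO; ZIKV-RLuc Cambodian, MOI 1-2, 48-72 h 37 C; live-cell RLuc substrate, lum read at 1-1.5 h.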

[3] = qHTS to identify inhibitors of the type 1 interferon - major histocompatibility complex class I in skeletal muscle: primary screen against the NCATS Pharmaceutical Collection (AID 1347407);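 also: luminescence of HiBiT knocked into endogenous HLA-B as interferon-induced MHC class I level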; also: potency is read from the fitted curve at half-maximal effect
Summary of the method: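 Luminescence from HiBiT-tagged endogenous HLA-B*08:01 served as the read-out of IFN-beta-induced MHC class I in CRISPR-engineered C25cl48 myoblasts. Cells received 4 ng/ml IFN-beta plus compound (high final 46 uM, […]) for 24 h.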

[4] = molecular target: Protein phosphatase 1D (Homo sapiens) (UniProt O15297); assay: RapidFire Mass Spectrometry qHTS Assay for Modulators of WT P53-Induced Phosphatase 1 (WIP1) (AID 1347424); also: potency is read from the fitted curve at half-maximal effect;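 as to activity change, negative = inhibition: series mostly up to about 63 µM; plate controls were DMSO wells for no effect and GSK830371 inhibitor control at 10 µM for full effect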
Protein phosphatase 1D (Homo sapiens), sequence (O15297 whole entry, looked up): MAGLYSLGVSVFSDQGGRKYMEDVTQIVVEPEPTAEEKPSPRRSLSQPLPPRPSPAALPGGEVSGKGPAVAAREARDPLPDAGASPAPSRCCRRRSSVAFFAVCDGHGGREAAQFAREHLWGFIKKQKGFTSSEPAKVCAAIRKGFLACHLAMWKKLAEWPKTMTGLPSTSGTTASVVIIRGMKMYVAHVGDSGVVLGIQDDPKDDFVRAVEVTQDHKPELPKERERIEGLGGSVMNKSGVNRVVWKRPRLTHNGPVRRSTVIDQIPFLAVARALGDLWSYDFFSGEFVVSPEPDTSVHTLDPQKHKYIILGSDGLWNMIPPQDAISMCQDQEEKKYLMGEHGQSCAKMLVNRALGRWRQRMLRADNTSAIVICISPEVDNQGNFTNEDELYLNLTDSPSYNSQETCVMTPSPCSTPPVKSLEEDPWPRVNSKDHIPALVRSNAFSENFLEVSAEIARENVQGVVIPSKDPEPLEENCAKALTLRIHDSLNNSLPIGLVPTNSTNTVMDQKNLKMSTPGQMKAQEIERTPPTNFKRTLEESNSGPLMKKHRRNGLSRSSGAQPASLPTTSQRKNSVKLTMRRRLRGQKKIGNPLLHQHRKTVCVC
Summary of the method: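 RapidFire MS readout of dephosphorylated VEPPL-S-QETFS product, with 1 uM isotope-labelled peptide standard. Reaction: 10 nM WIP1, 2 uM phosphopeptide substrate, 5 min, room temperature, after 1 h compound preincubation; stopped with 0.5% formic acid.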

[5] = molecular target: Protein phosphatase 1D (Homo sapiens) (UniProt O15297); assay: Rhodamine-PBP qHTS Assay for Modulators of WT P53-Induced Phosphatase 1 (WIP1) (AID 1347425); also: % of control where 0% means no effect
Summary of the method: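 WIP1 (5 nM final) was preincubated with compound for 1 hour at room temperature. It then dephosphorylated 10 uM VEPPL-pS-QETFS peptide in Tris-HCl pH 7.5 with 30 mM MgCl2. Released Pi was detected by 10 uM Rh-PBP fluorescence (ex 525/em 598 nm) read at 1-min intervals for 11 min, as delta f1 - f0.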

[6] = Primary qHTS for inhibitors of La Crosse Virus (LACV) - induced cell death in SH-SY5Y cells (AID 1508616);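 also: top concentration of the series differs between compounds; 0% = infected DMSO wells and 100% = uninfected DMSO wells; higher means more rescue of cells from virus-induced death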
Summary of the method: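 Cytopathicity rescue screen: compounds pinned onto SH-SY5Y cells, which are then infected with LACV (MOI 0.01) and held 6 days at 37C. Percent activity is scaled between infected DMSO control and uninfected DMSO control.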

[7] = test system: Zika virus NS2B-NS3 protease (linked construct); assay: Primary screen NINDS Rhodamine qHTS for Zika virus inhibitors (AID 1347160); details: outcome: dose series up to 57.1 µM unless noted; also: nearly all actives have a fitted effect of over 55% in size
Summary of the method: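 Each compound, titrated, sat 15 min with 25 nM linked protease before 1.5 microM Rhodamine110 substrate went in. Fluorescence gain over the next 15 min, in pH 8.0 Tris with Tween 20, gave Hill-fitted curves.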

[8] = molecular target: Calcium and integrin-binding protein 1 (Homo sapiens) (UniProt Q99828); assay: Primary qHTS for Identification of Calcium Integrin Binding Protein 1 (CIB1) Competitor (AID 1508620);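 also: GST tagged CIB1 binding a fluorescein labelled alphaIIb integrin peptide tracer; top concentration of the series differs between compounds; % is scaled to controls: 0 for no effect and ±100 for the full control effect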
Calcium and integrin-binding protein 1 (Homo sapiens), sequence (Q99828 whole entry, looked up): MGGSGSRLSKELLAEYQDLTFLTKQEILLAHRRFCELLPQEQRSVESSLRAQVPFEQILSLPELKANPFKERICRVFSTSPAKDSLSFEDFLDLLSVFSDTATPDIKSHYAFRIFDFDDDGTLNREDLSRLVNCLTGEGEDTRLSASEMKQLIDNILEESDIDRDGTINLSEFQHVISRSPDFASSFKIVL
Summary of the method: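 Fluorescence polarization competition: GST-tagged CIB1 (1 uM final) preincubated with compound 15 min at room temperature, then FITC-labelled alphaIIb peptide (100 nM final) added. After 15 min at room temperature, polarization read at Ex 480/Em 540.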

[9] = test system: Zika virus NS2B-NS3 protease (unlinked complex); assay: Primary screen GU Rhodamine qHTS for Zika virus inhibitors: Unlinked NS2B-NS3 protease assay (AID 1347159); also: nearly all actives have a fitted effect of over 60% in size; also: potency is read from the fitted curve at half-maximal effect
Summary of the method: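 In dose–response format, inhibition of unlinked protease (25 nM) was measured with 1.5 microM bis-peptide Rhodamine110 substrate. Aprotinin served as the intraplate control.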

[10] = molecular target: Lysine-specific demethylase 5B (Homo sapiens) (UniProt Q9UGL1); assay: Optimization screen for KDM5B Histone Demethylases FDH coupled qHTS against the LOPAC library (AID 1347166); also: 0% is about no effect
Lysine-specific demethylase 5B (Homo sapiens), sequence (Q9UGL1 whole entry, looked up): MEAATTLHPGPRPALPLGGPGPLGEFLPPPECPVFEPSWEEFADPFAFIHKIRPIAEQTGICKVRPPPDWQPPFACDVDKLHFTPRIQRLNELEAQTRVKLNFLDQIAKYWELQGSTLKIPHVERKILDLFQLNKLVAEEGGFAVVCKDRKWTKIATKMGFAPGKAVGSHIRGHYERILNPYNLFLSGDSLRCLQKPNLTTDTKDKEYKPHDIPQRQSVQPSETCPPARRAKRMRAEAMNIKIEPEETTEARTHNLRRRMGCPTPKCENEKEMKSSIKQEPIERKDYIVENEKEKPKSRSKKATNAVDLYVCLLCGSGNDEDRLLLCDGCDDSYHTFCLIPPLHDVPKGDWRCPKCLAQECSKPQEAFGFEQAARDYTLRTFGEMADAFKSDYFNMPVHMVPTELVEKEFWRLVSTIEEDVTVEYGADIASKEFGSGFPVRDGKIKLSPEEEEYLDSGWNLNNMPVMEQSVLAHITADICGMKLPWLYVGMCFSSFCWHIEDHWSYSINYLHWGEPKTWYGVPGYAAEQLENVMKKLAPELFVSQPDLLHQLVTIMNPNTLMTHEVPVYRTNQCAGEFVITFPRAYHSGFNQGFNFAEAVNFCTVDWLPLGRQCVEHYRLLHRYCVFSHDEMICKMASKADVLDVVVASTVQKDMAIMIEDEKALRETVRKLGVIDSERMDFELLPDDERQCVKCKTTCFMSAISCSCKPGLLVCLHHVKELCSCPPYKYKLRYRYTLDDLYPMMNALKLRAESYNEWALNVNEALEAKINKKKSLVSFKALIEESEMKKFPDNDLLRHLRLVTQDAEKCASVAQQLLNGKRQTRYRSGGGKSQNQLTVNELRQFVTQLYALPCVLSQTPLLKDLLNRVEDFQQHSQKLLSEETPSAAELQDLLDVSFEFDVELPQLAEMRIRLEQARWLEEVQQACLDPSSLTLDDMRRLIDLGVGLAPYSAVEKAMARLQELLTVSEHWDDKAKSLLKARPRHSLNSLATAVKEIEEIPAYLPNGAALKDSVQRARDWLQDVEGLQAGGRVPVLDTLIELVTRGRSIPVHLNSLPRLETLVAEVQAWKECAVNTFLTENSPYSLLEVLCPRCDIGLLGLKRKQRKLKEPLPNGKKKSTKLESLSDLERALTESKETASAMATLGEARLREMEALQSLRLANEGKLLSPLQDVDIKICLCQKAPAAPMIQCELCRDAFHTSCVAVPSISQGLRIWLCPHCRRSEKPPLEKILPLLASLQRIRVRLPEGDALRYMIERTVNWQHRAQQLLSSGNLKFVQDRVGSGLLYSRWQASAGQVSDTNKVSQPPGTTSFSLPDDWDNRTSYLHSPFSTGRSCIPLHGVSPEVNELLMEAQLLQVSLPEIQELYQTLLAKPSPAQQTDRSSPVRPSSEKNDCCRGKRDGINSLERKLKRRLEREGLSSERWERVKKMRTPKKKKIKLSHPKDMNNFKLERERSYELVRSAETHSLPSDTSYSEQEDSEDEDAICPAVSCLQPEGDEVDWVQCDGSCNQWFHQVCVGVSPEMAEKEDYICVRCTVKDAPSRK
Summary of the method: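 KDM5BDeltaAP (200nM final) in 50mM HEPES pH 7.5, 0.01% Tween-20 was preincubated with compound for 10 min at room temperature. A substrate mix of 12.5uM H3K4Me3, 25uM a-ketoglutarate, ascorbate, Fe2+, NAD+ and formaldehyde dehydrogenase was then added. NADH fluorescence (340/450 nm) was read initially and after 30 min.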

[11] = qHTS to identify inhibitors of the type 1 interferon - major histocompatibility complex class I in skeletal muscle: primary screen against the NCATS LOPAC collection (AID 1347405);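 also: human myoblasts with HiBiT tag on endogenous HLA-B stimulated by IFN-beta; lytic HiBiT luminescence reporting HLA-B protein level; % is scaled to controls: 0 for no effect and ±100 for the full control effect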
Summary of the method: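 HLA-B HiBiT myoblasts, IFN-b 4 ng/ml, dexamethasone-free medium; compounds 7-pt 1:4.3 titration, top 46 uM final; 24 h at 37 C; Nano-Glo HiBiT lytic reagent, 10 min RT, luminescence.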

[12] = qHTS for inhibitors of adenylyl cyclases using a fission yeast platform: a pilot screen against the NCATS LOPAC library (AID 1347410);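 also: plate controls were DMSO vehicle for no effect and DPI positive control for full effect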
Summary of the method: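 Fission yeast qHTS: CHP2027 cells (AC9-GNAS-PDE4D2, fbp1-GFP), 5x10^6 cells/mL working density, EMM + His/Lys/Ura; LOPAC at up to 57 µM final; 18 h dark, 30C; GFP by laser cytometry. DPI positive control, DMSO vehicle.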

[13] = Validation qHTS assay for inhibitors of Activation Induced Cytidine Deaminase (AID): UDG Counterscreen signal (AID 1347427); also: 0% is about no effect
Summary of the method: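 Fluorescence at 560 nm excitation, 665 nm emission reports UDG signal after 250 mM NaOH (2x) addition and 30 min. Enzymes (AID 1 uM, UDG 2 U/mL, at 4/3x) preincubated 10 min with compound, then 4 h with 4x 250 nM DJC20/DJC23 substrate at room temperature.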

[14] = molecular target: Single-stranded DNA cytosine deaminase (Homo sapiens) (UniProt Q9GZX7); assay: Validation qHTS assay for inhibitors of Activation Induced Cytidine Deaminase (AID): AID signal (AID 1347429); also: % is scaled to controls: 0 for no effect and ±100 for the full control effect
Single-stranded DNA cytosine deaminase (Homo sapiens), sequence (Q9GZX7 whole entry, looked up): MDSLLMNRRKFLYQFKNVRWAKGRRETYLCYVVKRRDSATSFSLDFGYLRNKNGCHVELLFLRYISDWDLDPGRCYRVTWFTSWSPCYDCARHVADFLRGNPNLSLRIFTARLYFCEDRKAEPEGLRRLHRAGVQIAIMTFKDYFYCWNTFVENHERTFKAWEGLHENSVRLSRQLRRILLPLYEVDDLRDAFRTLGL
Summary of the method: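 AID+UDG coupled FRET deamination; cpds up to 114 uM final; DJC20/DJC23 substrate, 4 hr RT; NaOH stop, 30 min RT; read Ex 540/Em 590.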

[15] = Vero cells viability qHTS for Zika virus inhibitors (AID 1347167); also: % is scaled to controls: 0 for no effect and ±100 for the full control effect
Summary of the method: (§1)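 qHTS titration; 24-48 h compound exposure, 37 degrees C/5% CO2; DMEM, 4% FBS; CellTiter Glo ATP luminescence.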

[16] = HepG2 cells viability qHTS for Zika virus inhibitors (AID 1347168); also: % is scaled to controls: 0 for no effect and ±100 for the full control effect
Summary of the method: as §1

[17] = test system: Zika virus NS2B-NS3 protease (linked); assay: 384 well plate NINDS AMC confirmatory qHTS for Zika virus inhibitors (AID 1347163); also: potency is read from the fitted curve at half-maximal effect; nearly all actives have a fitted effect of over 50% in size
Summary of the method: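 Enzyme (5, 30 or 60 nM final) first met test compounds for ~15 min. The AMC-tagged peptide Ac-VKTGKR-AMC followed at 30 microM. Fluorescence was then recorded at 25 min and scaled against no-enzyme and no-inhibitor wells.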

[18] = test system: Zika virus NS2B-NS3 protease (linked construct); assay: 384 well plate NINDS Rhodamine confirmatory qHTS for Zika virus inhibitors (AID 1347164); details: rhodamine-110 peptide substrate fluorescence;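 also: fluorescence from protease cleavage of Ac-LKRR-rhodamine 110 substrate; potency is read from the fitted curve at half-maximal effect; nearly all actives have a fitted effect of over 65% in size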
Summary of the method: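 Enzyme (final 5/30/60 nM) + cpd (DMSO), ~15 min; add Ac-LKRR-Rd 10 microM final; 25 min RT, dark; FI ex 485/em 538; normalized to no-enzyme, no-inhibitor ctrls; aprotinin intraplate ctrl.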

[19] = molecular target: Calcium and integrin-binding protein 1 (Homo sapiens) (UniProt Q99828); assay: Confirmatory qHTS for Identification of Calcium Integrin Binding Protein 1 (CIB1) Competitor (AID 1508617); also: % is scaled to controls: 0 for no effect and ±100 for the full control effect; nearly all actives have a fitted effect of over 65% in size
Summary of the method: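 FP competition: CIB1-GST (1 uM final) in 5 mM HEPES pH 7.4, 125 mM NaCl, 5 mM CaCl2, 0.01% Tween20 preincubated 15 min RT with compounds (up to 114 uM), then FITC-alphaIIb peptide (100 nM), 15 min RT; Ex 480/Em 540.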

O=C(COCCOCCOCC(=O)Nc1c(I)cc(I)c(C(=O)O)c1I)Nc1c(I)cc(I)c(C(=O)O)c1I
inactive: Potency [1] | Potency [2] | Potency [3] | Potency [4] | outcome [5] | outcome [6]

C[N+]1(CC2COC(c3ccccc3)(c3ccccc3)O2)CCCCC1 (stereo not given)
inactive: outcome [7] inactive [at 33.1 µM] | Potency [3] | Potency [4] | outcome [5] | Potency [8]

CN1[C@@H]2CC[C@H]1CC(NC(=O)n1c(=O)[nH]c3ccccc31)C2 (stereo not given in full)
inactive: outcome [7] | Potency [3] | Potency [4] | outcome [5] | outcome [6] | Potency [8]

OC1(c2ccc(Cl)c(C(F)(F)F)c2)CCN(CCCC(c2ccc(F)cc2)c2ccc(F)cc2)CC1
inactive: Potency [9] | outcome [7] | Potency [4] | outcome [5] | outcome [6] | Potency [8]

C[N+](C)(C)CCO
inactive: outcome [10] | Potency [11] | outcome [12] | outcome [13] | outcome [14] | outcome [6]

CC1CC(=O)NN=C1c1ccc(NCC(C)(C)NCC(O)COc2cc(Cl)ccc2C#N)cc1 (stereo not given)
inactive: outcome [7] | Potency [3] | Potency [4] | outcome [5] | outcome [6] | Potency [8]

CCOC(=O)c1ccc(NC(=O)CN2CCCCC2)cc1
inactive: Potency [9] | outcome [7] | Potency [4] | outcome [5] | outcome [6] | Potency [8]

O=C(CCC1CCN(Cc2ccccc2)CC1)c1ccc2c(c1)NCCCC2
inactive: Potency [9] | outcome [7] | Potency [4] | outcome [5] | outcome [6] | Potency [8]

CC(C(O)c1ccccc1)N(C)CCOC(c1ccccc1)c1ccccc1 (stereo not given)
inactive: outcome [7] | Potency [4] | outcome [5] | outcome [6]

CCCN(CCC)C(=O)C(CCC(=O)OCCCN1CCN(CCOC(=O)Cc2c(C)n(C(=O)c3ccc(Cl)cc3)c3ccc(OC)cc23)CC1)NC(=O)c1ccccc1 (stereo not given)
inactive: outcome [7] | Potency [3] | Potency [4] | outcome [5] | Potency [8]

COc1cc(C(=O)OC(COCCC(C)C)CN2CCOCC2)cc(OC)c1OC (stereo not given)
inactive: Potency [9] | outcome [7] | Potency [4] | outcome [5] | outcome [6] | Potency [8]

Cn1cnc2c(NCc3ccccc3)nc(NCCO)nc21
inactive: outcome [10] | outcome [12] | outcome [13] | outcome [14] | outcome [6]

N[C@@H](Cc1cc(I)c(O)c(I)c1)C(=O)O
active: Potency [4] 20 µM
inactive: outcome [15] | outcome [16] | Potency [2] | Potency [3] | outcome [6]

O=C(CCCCC(=O)Nc1c(I)cc(I)c(C(=O)O)c1I)Nc1c(I)cc(I)c(C(=O)O)c1I
inactive: Potency [1] | activity change, negative = inhibition [2] 2.99% [at 5.25 µM] | Potency [3] | Potency [4] | outcome [5] | outcome [6] | Potency [8]

O=C1NC(=O)/C(=C/c2ccc3c(c2)OC(F)(F)O3)S1
active: Potency [9] 12.6 µM | Potency [1] 7.84 µM | Potency [17] 7.94 µM | Potency [18] 5.01 µM | Potency [2] 11.7 µM
inactive: outcome [10] | outcome [16] | outcome [12] | outcome [13] | outcome [14] | outcome [6] | Potency [8]

CC[N+]1(CC)CCC(=C(c2ccccc2)c2ccccc2)C1C (stereo not given)
inactive: outcome [7] | Potency [3] | Potency [4] | outcome [5] | outcome [6] | Potency [8]

CC1CN(c2cc3c(cc2F)c(=O)c(C(=O)O)cn3-c2ccc(F)cc2F)CCN1 (stereo not given)
inactive: Potency [9] | activity change, negative = inhibition [4] -2.72% [at 6.17 µM] | activity change, negative = inhibition [5] 0.0772% [at 4.81 µM] | activity change [6] -2.85% [at 0.431 µM] | Potency [8]

CSc1ccc(/C=C2/C(C)=C(CC(=O)O)c3cc(F)ccc32)cc1
inactive: Potency [3]

CN(C)CCCOC1(Cc2ccccc2)CCCCCC1
inactive: Potency [3] | Potency [4] | outcome [5] | outcome [6]

CC(C)(C)C(O)/C=C/c1ccc2c(c1)OCO2 (stereo not given)
inactive: Potency [3] | Potency [4] | outcome [5] | outcome [6]

N#Cc1cc(NC(=O)C(=O)O)c(Cl)c(NC(=O)C(=O)O)c1
inactive: Potency [3] | Potency [4] | outcome [5] | outcome [6]

CC(C)C(C)(C)C(C)(C)C(C)(C)S
inactive: Potency [3] | Potency [4] | outcome [5] | outcome [6]

Cc1c(C)c2c(c(C)c1OC(=O)CCC(=O)OCCO)CC[C@@](C)(CCC[C@H](C)CCC[C@H](C)CCCC(C)C)O2
inactive: Potency [3] | Potency [4] | outcome [5] | outcome [6]

COC(=O)c1cc(Cl)ccc1NS(=O)(=O)C(F)(F)F
inactive: Potency [3] | Potency [4] | outcome [5] | outcome [6] | Potency [19]

CC(C)NCCCC1(C(N)=O)c2ccccc2-c2ccccc21
inactive: Potency [3] | Potency [4] | outcome [5]

CC[C@@]1(O)C(=O)OCc2c1cc1n(c2=O)Cc2c-1nc1ccccc1c2/C=N/OC(C)(C)C
inactive: Potency [4] | outcome [5]
active: Potency [3] 0.745 µM

C[C@H]1C[C@H](O)c2ccsc2S1(=O)=O
inactive: Potency [3] | Potency [4] | outcome [5] | outcome [6]

CO/N=C(/C(=O)N[C@@H]1C(=O)N2C(C(=O)[O-])=C(C[n+]3ccn4ncccc43)CS[C@H]12)c1nsc(N)n1
inactive: Potency [3] | Potency [4] | outcome [5]

CCC1(c2cnc[nH]2)Cc2ccccc2C1
inactive: Potency [3] | Potency [4] | outcome [5]
